The panel holds about 83,000 compounds, 20% with a hit somewhere; the sample as a whole holds those more often.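 For each line, cells grew in 96-well plates with the test compound present at a single concentration for 48 hours.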 A number with no mark means an inactive call. The source made the active and inactive calls. How the source made its calls: active means growth percent below 10; inactive means the rest.

Some test systems named below: NCI-H23 lung; NCI-H226 lung; NCI-H322M lung; HOP-62 NSCLC; NCI-H460 lung; HOP-92 NSCLC; NCI-H522 lung; A549/ATCC NSCLC; 786-0 renal; COLO 205 colon; DU-145 prostate; K-562 leukemia; MALME-3M melanoma; MDA-MB-231 breast; RXF 393 renal; SF-268 CNS; SF-295 CNS; SF-539 CNS; UACC-257 melanoma; M14 melanoma.
Holding throughout (assay): NCI-60 one-dose screen, 48 h (100 = growth as untreated, 0 = no growth, -100 = all killed)
Holding throughout (details): 10 µM unless noted

As for `Cc1cc(NCC(=O)Nc2ccc(-c3nc4ccccc4s3)cc2)no1`, the growth in the assay with NCI-H23 lung was 82.8%; in the assay on NCI-H226 lung, 91%; in the assay on NCI-H322M lung it was 102%; with HOP-62 NSCLC, 111%; in the assay with NCI-H460 lung, 103%; in the assay on HOP-92 NSCLC, 100%. For the same compound, the growth in the assay on NCI-H522 lung is 82.1%; in the assay on A549/ATCC NSCLC, 92.3%; in the assay on 786-0 renal it was 102%; in the assay on COLO 205 colon it was 108%; with DU-145 prostate it was 95.9%; with K-562 leukemia, 83%. The growth in the assay on MALME-3M melanoma is 89.5%; with MDA-MB-231 breast, 108%; in the assay with RXF 393 renal, 105%; in the assay with SF-268 CNS it was 87.4%; in the assay on SF-295 CNS it was 96.4%; in the assay on SF-539 CNS, 105%. The figures for the growth with UACC-257 melanoma and in the assay with M14 melanoma were 99.7% and 106%, respectively.

With `Cc1cc(-c2cc(O)ccc2Cl)cc2nnc(Nc3ccc(OCCN4CCCC4)cc3)nc12`, the growth in the assay on NCI-H23 lung is -63.2% (active); with NCI-H226 lung, -51.7% (active); with NCI-H322M lung it was -94.4% (active); in the assay with HOP-62 NSCLC, -66.1% (active); in the assay with NCI-H460 lung, -81.6% (active); in the assay with HOP-92 NSCLC it was -69.1% (active). The growth is -49.5% (active) in the assay with NCI-H522 lung; -70.7% (active) with A549/ATCC NSCLC; -60.6% (active) with 786-0 renal; -61.4% (active) in the assay with COLO 205 colon; -89.4% (active) with DU-145 prostate; -63.9% (active) in the assay with K-562 leukemia. Also, the growth in the assay on MALME-3M melanoma was -68.4% (active); in the assay on MDA-MB-231 breast, -80.5% (active); in the assay on RXF 393 renal, -73.4% (active); in the assay on SF-268 CNS it was -69.8% (active); in the assay with SF-295 CNS, -76.3% (active); in the assay with SF-539 CNS, -86.8% (active). Moreover, the growth in the assay with UACC-257 melanoma is -75.9% (active); in the assay with M14 melanoma, -51.8% (active).

Regarding `O=c1[nH]c([C@@H]2CCCN2)nc2c1oc1ccc(Cl)cc12`, the growth in the assay on NCI-H23 lung is 60.7%; in the assay on NCI-H226 lung, 51.8%; in the assay on NCI-H322M lung, 56%; in the assay with HOP-62 NSCLC it was 47.2%; in the assay with NCI-H460 lung, 34.4%; in the assay on HOP-92 NSCLC, 39.8%. Besides, the growth with NCI-H522 lung was 24.7%; in the assay on A549/ATCC NSCLC it was 37.9%; with 786-0 renal, 84.4%; in the assay on COLO 205 colon, 12%; in the assay with DU-145 prostate it was 73.1%; with K-562 leukemia it was 43%. Further, the growth in the assay on MALME-3M melanoma is 64.2%; with MDA-MB-231 breast, 67.3%; with RXF 393 renal, 72.4%; in the assay on SF-268 CNS, 65.2%; in the assay with SF-295 CNS, 52.7%; with SF-539 CNS, 12.6%. For the same compound, the growth in the assay with UACC-257 melanoma was 64.6%; in the assay with M14 melanoma, 53.6%.

In the case of `COC(=O)Nc1nc2ccc(C(=O)c3ccc(N(C)C4COC4)cc3)cc2[nH]1`, the growth in the assay on NCI-H23 lung is 30.5%; in the assay on NCI-H226 lung, 67.2%; with NCI-H322M lung, 48.3%; with HOP-62 NSCLC, 10.2%; with NCI-H460 lung it was 3.28% (active); with HOP-92 NSCLC, 46.8%. Also, the growth with NCI-H522 lung is -31.5% (active); in the assay on A549/ATCC NSCLC, 14.9%; in the assay with 786-0 renal it was 27.8%; in the assay with COLO 205 colon, -38.8% (active); in the assay with DU-145 prostate it was 12.7%; in the assay with K-562 leukemia, 7.83% (active). Also, the growth was 53.8% in the assay with MALME-3M melanoma; 37.8% in the assay with MDA-MB-231 breast; 22.1% with RXF 393 renal; 41.5% with SF-268 CNS; 13.3% in the assay with SF-295 CNS; -7% (active) in the assay on SF-539 CNS. Further, the growth in the assay on UACC-257 melanoma was 44.4%; with M14 melanoma it was 3.69% (active).

With `CCCCCc1ccc(C)cc1OC(=O)CCl`, the growth is 113% with NCI-H23 lung; 104% in the assay with NCI-H226 lung; 97.3% in the assay on NCI-H322M lung; 109% in the assay with HOP-62 NSCLC; 104% in the assay with NCI-H460 lung; 73.6% in the assay on HOP-92 NSCLC. Also, the growth is 103% in the assay with NCI-H522 lung; 108% in the assay with A549/ATCC NSCLC; 110% in the assay with 786-0 renal; 107% with COLO 205 colon; 109% with DU-145 prostate; 98.8% with K-562 leukemia. Moreover, the growth is 90.9% in the assay with MALME-3M melanoma; 110% in the assay on MDA-MB-231 breast; 103% in the assay with RXF 393 renal; 105% in the assay with SF-268 CNS; 102% in the assay with SF-295 CNS; 112% in the assay with SF-539 CNS. In addition, the figures for the growth with UACC-257 melanoma and in the assay on M14 melanoma were 107% and 111%, respectively.

With `COc1ccc(-c2ccc3ncc4c(c3c2)n(-c2ccc(N3CCNCC3)c(C(F)(F)F)c2)c(=O)n4C)cn1`, the growth in the assay with NCI-H23 lung was -71.6% (active); with NCI-H226 lung it was -66.4% (active); with NCI-H322M lung, -89.6% (active); in the assay on HOP-62 NSCLC it was -72% (active); in the assay with NCI-H460 lung, -82.9% (active); with HOP-92 NSCLC, -83.2% (active). Also, the growth with NCI-H522 lung was -61.7% (active); with A549/ATCC NSCLC it was -83.2% (active); with 786-0 renal, -81.1% (active); with COLO 205 colon, -73.9% (active); in the assay on DU-145 prostate it was -89.4% (active); with K-562 leukemia, -48.2% (active). For the same compound, the growth in the assay on MALME-3M melanoma was -75.3% (active); with MDA-MB-231 breast it was -77.4% (active); in the assay with RXF 393 renal it was -83.2% (active); in the assay on SF-268 CNS it was -76.3% (active); with SF-295 CNS, -91.8% (active); with SF-539 CNS it was -84.7% (active). For the same compound, the growth with UACC-257 melanoma is -72.2% (active); with M14 melanoma, -83.2% (active).

As for `Cc1c(CN2CCN(C(=O)[C@H](C)O)CC2)sc2c(N3CCOCC3)nc(-c3cnc(N)nc3)nc12`, the growth with NCI-H23 lung is 6.62% (active); with NCI-H226 lung it was -4.64% (active); in the assay on NCI-H322M lung, -26.1% (active); with HOP-62 NSCLC, -10.3% (active); in the assay with NCI-H460 lung, 3% (active); in the assay on HOP-92 NSCLC, -24.6% (active). The growth with NCI-H522 lung was -12.2% (active); with A549/ATCC NSCLC it was -20.8% (active); in the assay on 786-0 renal, -19% (active); with COLO 205 colon, -32.3% (active); in the assay on DU-145 prostate, 8.38% (active); in the assay with K-562 leukemia, 17.6%. In addition, the growth in the assay with MALME-3M melanoma is -52.3% (active); in the assay with MDA-MB-231 breast it was 7.09% (active); in the assay with RXF 393 renal, -40.1% (active); in the assay on SF-268 CNS, 12.1%; with SF-295 CNS, -45% (active); in the assay on SF-539 CNS, -47.5% (active). The growth in the assay with UACC-257 melanoma was -34.3% (active); in the assay on M14 melanoma, -21.4% (active).
